# Measurements published in PubChem BioAssay.
# Active and inactive are the calls of the source.
# Experiments:
# [1] = system: Human papillomavirus type 1a protein E7 (residues 44-93); assay: small molecules binding HPV E7 44-93 – biochemical, small-molecule microarray, residues 44-93, 635 nm fluorescence, primary screen (AID 1108); conditions: fluorescence 635 nm, higher = more signal;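 also: E7 fragment applied at 1 µg/mL in TBST for 1 h at 4 C; score combines spot fluorescence with its signal to noise ratio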
# [2] = hepatitis C replication reporter changes, two-sided – Huh7 cells, luciferase reporter, HCV replication inhibitor project, primary screen (AID 1109); conditions: Huh7 HCV replicon luciferase reporter, 48 h; higher = more signal;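 also: huh7 hepatoma cells harbouring a luciferase neomycin HCV replicon reporter; luciferase luminescence as measure of HCV replicon replication; test concentration not given here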
# [3] = molecular target: Left-right determination factor 2 (Homo sapiens) (UniProt O00292); assay: small molecules binding LEFTY2 protein – biochemical, small-molecule microarray, 635 nm fluorescence scan, primary screen (AID 1110); conditions: higher = more signal
# Left-right determination factor 2 (Homo sapiens), sequence (O00292 whole entry, looked up): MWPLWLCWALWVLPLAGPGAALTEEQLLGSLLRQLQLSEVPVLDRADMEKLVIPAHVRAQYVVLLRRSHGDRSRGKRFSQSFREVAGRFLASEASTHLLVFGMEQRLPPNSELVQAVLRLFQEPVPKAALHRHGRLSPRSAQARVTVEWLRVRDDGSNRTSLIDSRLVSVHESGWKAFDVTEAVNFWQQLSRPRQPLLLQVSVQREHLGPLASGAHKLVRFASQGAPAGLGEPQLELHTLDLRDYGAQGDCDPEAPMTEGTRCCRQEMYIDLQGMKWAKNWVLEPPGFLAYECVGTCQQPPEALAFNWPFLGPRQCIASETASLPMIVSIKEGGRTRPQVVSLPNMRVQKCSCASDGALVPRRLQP
# [4] = molecular target: Calmodulin-1 (Homo sapiens) (UniProt P0DP23); assay: small molecules binding calmodulin-1 with EGTA – biochemical, small-molecule microarray, Cy5-labelled CALM1, profiling panel (AID 1111); conditions: Cy5-CALM1 binding fluorescence, higher = more signal;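 also: labelled calmodulin applied in Tris saline Tween buffer holding calcium plus EGTA and DTT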
# [5] = molecular target: Calmodulin-1 (Homo sapiens) (UniProt P0DP23); assay: small molecules binding Ca-loaded calmodulin-1 – biochemical, small-molecule microarray, Cy5-labelled CALM1, plus calcium, artefact control for SMM control-protein annotation, profiling panel (AID 1112); conditions: Cy5-CALM1 binding fluorescence, higher = more signal;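 also: score merges spot fluorescence with signal to noise from triplicate slides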
# [6] = probe aWnt5a binding to arrayed compounds – biochemical, biotinylated probe, 635/667 nm fluorescence, primary screen (AID 1113); conditions: small-molecule microarray, higher = more signal;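 also: score merges 667 nm fluorescence intensity with signal-to-noise per printed feature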
# [7] = probe aShh binding to arrayed compounds – biochemical, biotinylated probe, 635/667 nm fluorescence, primary screen (AID 1114); conditions: small-molecule microarray, higher = more signal;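 also: probe is biotin-labelled aShh protein from a stem cell growth factor screen; measures binding of labelled protein to compounds printed on the slide; score merges feature fluorescence at 667 nm with signal-to-noise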
# [8] = probe aNog binding to arrayed compounds – biochemical, biotinylated probe, 635/667 nm fluorescence, primary screen (AID 1115); conditions: small-molecule microarray, higher = more signal;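 also: probe is biotinylated aNog protein used at 0.15 µg/mL for 1 h at 4 C; z-score combines 667 nm fluorescence of each spot with its signal to noise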
# [9] = molecular target: Torsin-1A-interacting protein 1 (Homo sapiens) (UniProt Q5JTV8); assay: compound microarray binding of lysate hLAP1 – cell lysate, small-molecule microarray, COS7 lysate, 635/667 nm fluorescence, primary screen (AID 1116); conditions: 635 nm fluorescence, higher = more signal
# Torsin-1A-interacting protein 1 (Homo sapiens), sequence (Q5JTV8 whole entry, looked up): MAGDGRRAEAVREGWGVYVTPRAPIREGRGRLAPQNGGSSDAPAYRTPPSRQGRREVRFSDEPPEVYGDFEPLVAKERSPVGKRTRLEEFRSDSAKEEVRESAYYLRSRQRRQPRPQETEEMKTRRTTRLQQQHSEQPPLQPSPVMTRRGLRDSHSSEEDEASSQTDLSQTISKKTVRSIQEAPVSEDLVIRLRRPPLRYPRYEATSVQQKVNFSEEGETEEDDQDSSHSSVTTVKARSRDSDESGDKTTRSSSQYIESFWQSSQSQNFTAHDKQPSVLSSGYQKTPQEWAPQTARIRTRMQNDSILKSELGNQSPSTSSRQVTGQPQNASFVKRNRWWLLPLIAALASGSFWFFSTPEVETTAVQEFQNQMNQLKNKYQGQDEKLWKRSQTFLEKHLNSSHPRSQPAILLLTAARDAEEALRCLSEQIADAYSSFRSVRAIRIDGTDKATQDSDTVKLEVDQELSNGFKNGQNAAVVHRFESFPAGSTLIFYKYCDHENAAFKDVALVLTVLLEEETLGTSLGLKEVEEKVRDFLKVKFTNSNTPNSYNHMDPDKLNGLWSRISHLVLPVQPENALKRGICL
# [10] = molecular target: Alpha-bungarotoxin (Bungarus multicinctus) (UniProt P60615); assay: compounds binding labelled alpha-BTX control protein – biochemical, small-molecule microarray, Alexa647 label, 635/667 nm fluorescence, artefact control for SMM control protein annotation, profiling panel (AID 1117); conditions: alpha-BTX-A647 binding fluorescence, higher = more signal
# Alpha-bungarotoxin (Bungarus multicinctus), sequence (P60615 whole entry, looked up): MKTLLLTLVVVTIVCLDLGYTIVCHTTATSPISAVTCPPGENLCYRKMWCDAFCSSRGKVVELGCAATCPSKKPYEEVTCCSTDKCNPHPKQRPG
# Albumin (Bos taurus) = Albumin (Bos taurus) (UniProt P02769); assay: compounds binding labelled BSA control protein – biochemical, small-molecule microarray, Alexa647 label, 635/667 nm fluorescence, artefact control for SMM control protein annotation, profiling panel (AID 1118); conditions: BSA-A647 binding, fluorescence 635 nm, higher = more signal;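 also: score merges 667 nm emission intensity and signal-to-noise per printed compound spot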
# Albumin (Bos taurus), sequence (P02769 whole entry, looked up): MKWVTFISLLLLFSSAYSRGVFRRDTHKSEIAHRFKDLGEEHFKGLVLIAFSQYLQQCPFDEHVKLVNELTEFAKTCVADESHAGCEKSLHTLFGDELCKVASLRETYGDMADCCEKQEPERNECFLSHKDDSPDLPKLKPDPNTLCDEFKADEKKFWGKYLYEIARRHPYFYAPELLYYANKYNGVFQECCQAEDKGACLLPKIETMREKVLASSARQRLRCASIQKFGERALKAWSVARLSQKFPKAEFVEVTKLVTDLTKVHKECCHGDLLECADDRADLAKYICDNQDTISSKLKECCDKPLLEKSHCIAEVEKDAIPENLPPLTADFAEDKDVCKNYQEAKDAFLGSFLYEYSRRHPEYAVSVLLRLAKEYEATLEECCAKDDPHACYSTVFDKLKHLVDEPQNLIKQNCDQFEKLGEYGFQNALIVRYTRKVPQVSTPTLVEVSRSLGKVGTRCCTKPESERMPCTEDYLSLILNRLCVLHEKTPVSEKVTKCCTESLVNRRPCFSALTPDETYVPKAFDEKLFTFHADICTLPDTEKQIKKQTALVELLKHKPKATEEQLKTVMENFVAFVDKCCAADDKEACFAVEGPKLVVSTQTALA
# [11] = probe aXIP binding to arrayed compounds – biochemical, NeuroSMM set, 635/667 nm fluorescence, primary screen (AID 1119); conditions: small-molecule microarray, higher = more signal, called active from +8 up or from −8 down;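 also: probe is the protein aXip251-270 applied at 1 µg/mL to compound-printed slides; binding of probe to printed compounds measured as 667 nm fluorescence plus signal to noise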
# [12] = probe aNOTCH3 binding on compound microarray – biochemical, small-molecule microarray, 635/667 nm fluorescence, primary screen (AID 1120); conditions: higher = more signal;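 also: probe is a biotin-tagged antibody raised against NOTCH3 rather than NOTCH3 protein; score merges spot fluorescence near 667 nm with spot signal to noise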
# [13] = probe aNOTCH2 binding on compound microarray – biochemical, small-molecule microarray, 635/667 nm fluorescence, primary screen (AID 1121); conditions: higher = more signal;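 also: score merges feature fluorescence read at 667 nm with its signal to noise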
# [14] = molecular target: Carbonic anhydrase 2 (Homo sapiens) (UniProt P00918); assay: compounds binding carbonic anhydrase 2 – biochemical, small-molecule microarray, Alexa647-labelled CAII, profiling panel (AID 1122); conditions: CAII-A647 binding fluorescence, higher = more signal
# [15] = COS7 lysate on small-molecule microarray, probe aHis, 635 nm (AID 1123); conditions: COS7 cell lysate, fluorescence, higher = more signal;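 also: z-score combines 667nm fluorescence intensity with signal-to-noise per printed compound spot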
# [16] = probe aLAP1 signal on lysate-treated microarray – cell lysate, small-molecule microarray, COS7 lysate, primary screen (AID 1124); conditions: probe aLAP1, fluorescence, higher = more signal;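 also: lysate comes from COS7 cells expressing LAP1 and is applied at 0.3 µg/mL; score merges spot fluorescence near 667 nm with signal-to-noise over triplicate slides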
# Sam68 (KHDRBS1) = assay: compounds binding KHDRBS1 protein – biochemical, small-molecule microarray, 635 nm fluorescence, primary screen (AID 1125); conditions: higher = more signal;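 also: score merges 667 nm channel intensity with signal to noise over triplicate slides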
# [17] = system: Chordin-like protein 2 (CHRDL2); assay: compounds binding chordin-like 2 – biochemical, small-molecule microarray, 635 nm fluorescence, primary screen (AID 1126); conditions: fluorescence 635 nm, higher = more signal;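 also: printed compound slides probed with Chrdl2 protein at 4 µg/mL for 1 h at 4 C; score merges 667 nm emission intensity with signal to noise over three replicate slides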
# [18] = molecular target: Concanavalin-A (Canavalia ensiformis) (UniProt P02866); assay: compounds binding concanavalin A lectin – biochemical, small-molecule microarray, Alexa647 label, 635 nm, artefact control for SMM control protein annotation, primary screen (AID 1127); conditions: ConA-A647 binding fluorescence, higher = more signal;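 also: z combines 667 nm emission intensity with signal-to-noise across three replicate slides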
# Concanavalin-A (Canavalia ensiformis), sequence (P02866 whole entry, looked up): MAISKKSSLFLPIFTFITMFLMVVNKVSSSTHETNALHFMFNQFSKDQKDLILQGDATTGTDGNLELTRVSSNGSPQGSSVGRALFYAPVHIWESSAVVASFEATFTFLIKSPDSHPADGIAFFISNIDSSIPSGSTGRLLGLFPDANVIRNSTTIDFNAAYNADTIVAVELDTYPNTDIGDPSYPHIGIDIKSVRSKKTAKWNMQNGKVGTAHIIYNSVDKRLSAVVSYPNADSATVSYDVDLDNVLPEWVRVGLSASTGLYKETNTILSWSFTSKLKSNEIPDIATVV
Compound,composite z-score [1],z-score [2],composite z-score [3],composite z-score [4],composite z-score [5],composite z-score [6],composite z-score [7],composite z-score [8],composite z-score [9],composite z-score [10],composite z-score (Albumin (Bos taurus)),composite Z-score [11],composite z-score [12],composite z-score [13],composite z-score [14],composite z-score [15],composite z-score [16],composite z-score (Sam68 (KHDRBS1)),composite z-score [17],composite z-score [18]
CCOC(=O)[C@H](CC(C)C)NC(=O)CCC1CC(OC(=O)NCCc2ccc(F)cc2)CC2(CCCC(COC(=O)NCc3cccc(C(F)(F)F)c3)O2)O1 (stereo not given in full),1.38,-0.0709,0.605,-0.134,-0.448,-0.129,-0.154,0.28,0.274,0.342,0.386,1.35 (inactive),-0.0003,-0.117,0.475,0.953,-0.0042,1.21,0.273,0.542
C=CC[C@@H]1C=C[C@H](ON=CC[C@@H]2C=C[C@H](OC(C)=O)[C@@H](COC(C)=O)O2)[C@@H](CO)O1,1.25,0.563,0.514,0.501,-0.0909,0.423,0.113,-0.467,0.223,1.86,0.0919,-0.0027 (inactive),0.164,0.0219,0.197,0.312,0.0839,1.29,0.441,0.823
O=C1C=C[C@@H](O)[C@@H]2[C@@H]3C(=O)N(c4cccc(Oc5ccccc5)c4)C(=O)[C@@H]3CC[C@@H]12,0.242,-2.07,0.594,-0.203,-0.477,-0.152,-0.0626,-0.381,0.503,0.0671,0.0329,-0.554 (inactive),-0.132,-0.176,-0.0169,-0.55,-0.239,0.184,0.417,0.19
CC(CCN1CCc2nc(-c3ccccc3)c(-c3ccccc3)cc2C1)=NOC(C)CN1CCCc2nc(C)c(C)cc21 (stereo not given),1.39,-3.08,0.848,0.637,-0.0431,0.0017,0.267,0.378,0.825,1.03,0.682,0.944 (inactive),0.233,-0.0278,0.369,1.09,0.506,1.29,0.219,1.08
O=C1[C@H]2[C@H]3[C@H](O)[C@H](O)CC(=NO[C@@H]4O[C@H](CO)[C@@H](O)[C@H](O)[C@H]4O)[C@@H]3CC[C@H]2C(=O)N1c1cccc(Oc2ccccc2)c1,0.418,-0.174,0.982,0.209,0.0635,-0.0506,-0.0362,-0.0675,0.593,-0.447,0.29,-0.65 (inactive),-0.0391,-0.104,-0.0428,0.109,0.106,0.324,0.775,0.588
CCOC(=O)CCN1C(=O)[C@H]2[C@H]3[C@H](O)[C@H](O)CC(=NOCC(C)C)[C@@H]3CC[C@H]2C1=O,-0.998,-0.488,1.01,-1.92,-1.74,-0.284,-0.0471,-0.255,-0.202,-0.799,-0.0235,0.544 (inactive),-0.0693,-0.186,-0.52,-0.934,-0.412,-0.0659,1.45,-1.16
COC(=O)[C@@H]1CC[C@H](C)[C@@H](c2ccc(Br)cc2)N1,-1.28,-0.178,0.0281,-0.0261,0.394,0.0375,0.261,0.101,0.488,0.234,-0.109,1.22 (inactive),0.086,0.0037,0.665,0.878,-0.243,-1.39,0.322,-0.197
CCOC(=O)[C@H](Cc1ccccc1)NC(=O)CCC1CC(OC(=O)NCCc2ccc(F)cc2)CC2(CCCC(COC(=O)NCc3cccc(C(F)(F)F)c3)O2)O1 (stereo not given in full),1.3,-1.8,0.763,1.43,0.465,-0.154,-0.221,0.0498,0.109,1.04,0.825,1.43 (inactive),0.148,-0.192,0.499,2.08,0.137,1.3,0.285,1.06
CC(C)(C)N1C(=O)[C@H]2[C@H]3[C@H](O)[C@H](O)CC(=NNC(=O)OCc4ccccc4)[C@@H]3CC[C@H]2C1=O,0.594,0.508,0.432,-0.213,-0.412,-0.0721,-0.399,-0.137,0.505,0.162,0.303,-0.151 (inactive),0.073,-0.0515,0.0243,0.728,0.3,0.692,0.397,0.87
CC(CCC(=O)OC[C@H]1O[C@H](C#Cc2ccccc2)C=C[C@@H]1Oc1ccc(C)cc1)=NOC(C)CN1CCCCc2nc(C)c(C)cc21 (stereo not given in full),0.686,-1.17,-0.132,-0.19,0.571,-0.197,-0.0626,-0.257,-0.0043,1.53,0.473,1.48 (inactive),-0.0377,0.161,0.346,0.938,0.214,0.313,-0.168,-0.207
O=C1C=C[C@@H](O)[C@@H]2[C@@H]3C(=O)N(C4CCCCC4)C(=O)[C@@H]3CC[C@@H]12,0.502,-4.18,0.71,-0.0865,-0.713,-0.0459,-0.0793,-0.158,0.191,0.518,0.13,-0.388 (inactive),0.0738,-0.126,0.143,0.214,0.196,0.595,0.542,0.273
CCOC(=O)CCN1C(=O)[C@H]2[C@H]3[C@H](O)[C@H](O)CC(=NO[C@@H]4O[C@H](CO)[C@@H](O)[C@H](O)[C@H]4O)[C@@H]3CC[C@H]2C1=O,1.21,0.891,0.809,-0.896,-1.99,-0.0417,0.296,-0.0784,0.533,0.844,0.83,0.397 (inactive),0.207,-0.0698,0.381,0.279,-0.0046,1.3,1.04,0.322
